Screens (PubChem BioAssay)
The list is not random: actives were taken first. Their share in the collection is about 11%.
ALDH1A1 inh – blocks purified human ALDH1A1 activity | P00352 | Purified ALDH1A1, NADH fluorescence, propionaldehyde substrate | Potency, µM (doses to about 75.3 µM), for inactives: at the top dose activity, negative = inhibition, usual class: inhibitors | hit rate 7.3% among 220,000 | AID 1030; active = well fitted inhibition curve with a large enough effect, not every such curve was filed as active; inconclusive = small, poorly fitted or top-dose-only effect, or another doubt; inactive = no such curve, though single readings can be large or run the other way;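 also: potency is read from the fitted curve at half-maximal effect; plate controls were no enzyme wells and a reference inhibitor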
GoLoco inh red – RGS12 GoLoco-Gai1 interaction inhibition. P63096. Gai1:RGS12 GoLoco peptide FP, rhodamine, 10 min. Potency, µM (highest dose often 61.6 µM), for the others: at the top dose activity, negative = inhibition, most hits filed as inhibitors. hit rate 0.44% among 230,000. AID 880; active = well fitted inhibition curve with a large enough effect, not every such curve was filed as active; inactive = no such curve, though single readings can be large or run the other way; also: potency is read from the fitted curve at half-maximal effect; % is scaled to controls: 0 for no effect and ±100 for the full control effect; nearly all actives have a fitted effect of over 30% in size
Target sequence (P63096 whole entry, looked up): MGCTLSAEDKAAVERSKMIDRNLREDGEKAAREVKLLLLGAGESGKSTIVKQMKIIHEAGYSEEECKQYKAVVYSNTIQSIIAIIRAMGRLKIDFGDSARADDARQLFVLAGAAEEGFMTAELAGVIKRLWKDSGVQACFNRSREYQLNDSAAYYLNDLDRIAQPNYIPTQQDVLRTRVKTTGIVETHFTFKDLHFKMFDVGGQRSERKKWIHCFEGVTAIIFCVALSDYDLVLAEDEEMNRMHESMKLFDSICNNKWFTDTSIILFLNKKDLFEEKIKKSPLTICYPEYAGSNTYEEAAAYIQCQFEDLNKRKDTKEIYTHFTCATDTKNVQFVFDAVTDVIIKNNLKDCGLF
PNC assembly inh – blocks assembly of the perinucleolar compartment. PC3M PTB-GFP, PNC prevalence imaging, 16 h; active compounds read low. activity change (PNC), negative = inhibition, % at 10 µM. hit rate 3.1% among 140,000;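 active = readout at or below -70, meaning at least 70% loss of cells showing the perinucleolar compartment, a nuclear body marking cancer cells; inconclusive = readout between -30 and a set limit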;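 also: plate controls were DMSO wells for no effect and camptothecin positive control wells for full effect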
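Compounds are pinned in duplicate onto adhered PC3M cells stably expressing GFP-tagged PTB and incubated 16 h at 37 C. Cells are then fixed, nuclei stained with Hoechst, and PNC-positive cells counted.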
HTT ATP protect – protects HTT-Q103 PC12 cells, measured by ATP. PC12 HTT-Q103 induced, cytoprotection, ATP luminescence, 40 h. Potency, µM (highest dose often 56.4 µM), for inactives: cytoprotection (ATP increase), usual class: activators. hit rate 0.14% among 230,000; also: potency is read from the fitted curve at half-maximal effect; % of control where 0% means no effect; nearly all actives have a fitted effect of over 45% in size
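Compounds added alongside 100 nM tebufenozide, which induces toxic Q103 huntingtin exon 1-GFP in stable PC12 cells; surviving cells quantified by luminescent ATP measurement. Medium: phenol red-free DMEM, 5% equine and 5% calf serum.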
HttQ103 aggreg – inhibitors of mutant huntingtin aggregate formation in PC12 cells; Potency, µM (highest dose often 46.1 µM), inactives show at the top dose activity change, negative = inhibition, actives largely listed as inhibitors; AID 1688; hit rate 1.1% among 220,000; PC12 HttQ103-GFP aggregates, Acumen cytometry, 40 h; also: potency is read from the fitted curve at half-maximal effect; % is scaled to controls: 0 for no effect and ±100 for the full control effect; nearly all actives have a fitted effect of over 60% in size
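PC12 cells stably carrying ecdysone-inducible HTT exon 1 Q103–GFP were induced with tebufenozide (100 nM final) and treated with library compounds in titration. GFP aggregates in lysates were counted by laser scanning cytometry.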
HPGD block – inhibitors of human 15-hydroxyprostaglandin dehydrogenase (HPGD); Potency, µM, for inactives: top-dose activity change, negative = inhibition, most hits filed as inhibitors; hit rate 4.3% among 150,000; P15428; purified HPGD, NADH fluorescence kinetic, PGE2 substrate; active = well fitted inhibition curve with a large enough effect, not every such curve was filed as active; inconclusive = small, poorly fitted or top-dose-only effect, or another doubt; inactive = no such curve, though single readings can be large or run the other way; also: potency is read from the fitted curve at half-maximal effect; % is scaled to controls: 0 for no effect and ±100 for the full control effect
Target sequence (P15428 whole entry, looked up): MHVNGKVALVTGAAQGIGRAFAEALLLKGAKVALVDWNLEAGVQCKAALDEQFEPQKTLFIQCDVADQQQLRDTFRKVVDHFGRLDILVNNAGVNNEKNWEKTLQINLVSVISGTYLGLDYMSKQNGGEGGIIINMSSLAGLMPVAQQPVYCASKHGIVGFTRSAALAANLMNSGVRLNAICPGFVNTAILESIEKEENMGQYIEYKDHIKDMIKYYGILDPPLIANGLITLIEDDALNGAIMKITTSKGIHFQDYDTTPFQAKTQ
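NADH formation kinetics: reaction with 30 uM PGE2 and 1 mM NAD+ (final), 20 nM enzyme, Tris-HCl pH 8 with Tween 20, after 15 min compound preincubation at room temperature. Fluorescence change, last versus first of five reads.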
Active calls of the source: *; u = inconclusive; x = no result shown; ! = not active in a repeat; [ ] = dose if it differs, or a comment. Unless noted, calls follow the shape of the dose curve; as a rule, active = well fitted curve in the direction sought with a large enough effect; inconclusive = small, poorly fitted or top-dose-only effect, or another doubt; inactive = no such curve, though single readings can be large; an effect the other way counts as inactive or inconclusive.

SMILES | ALDH1A1 inh | GoLoco inh red | PNC assembly inh | HTT ATP protect | HttQ103 aggreg | HPGD block
COc1cccc(OC)c1C(=O)N1CCOCC1 | -1% | 13% | -12 | -9%[0.074 µM] | 12% | -7%
CN(C)CC(C)(C)CN1c2ccccc2Sc2ccccc21 | 2%[13.5 µM] | -7%[14.2 µM] | x | -8%[10 µM] | x | -1%
CCN(CC)S(=O)(=O)c1cc(C(=O)Nc2cccnc2)ccc1Cl | 4.5µM* | -12% | u | -56%[10 µM] | 13% | -7%
COc1cccc(NC(=O)COC(=O)Cc2ccccc2[N+](=O)[O-])c1 | u | 8% | x | -40% | 2% | x
COc1ccc(CNC(=O)C(OC(=O)c2nsc(Cl)c2Cl)C(C)C)cc1 (configuration not stated) | u | 2% | x | x | x | x
C=C(C)C1CCC(C)=C1CC(C)(C)/C=N\n1cnnc1 (configuration not stated) | 22µM* | -3% | -20 | 11% | u | -14%
CCOC(=O)c1ccoc1CSCc1ccc(C(=O)OC)o1 | 25µM* | 22% | u | -8% | 6% | -18%
NS(=O)(=O)c1ccc(CNC(=S)Nc2ccc(F)c(Cl)c2)cc1 | -21% | 2% | x | u | 25% | x
Cc1cccc(C(=O)N2CCN(c3ccc(C(F)(F)F)cn3)CC2)c1C | -17% | 0% | -22 | -3% | 16µM* | -6%
Cc1ccc(S(=O)(=O)N2CCc3nc(-c4ccccc4)c4c(c3C2)CO[C@@H](C)C4)cc1 | 24%[13.5 µM] | -26%[14.2 µM] | x | 9%[10 µM] | x | -7%
CCOc1cc(OCC)cc(C(=O)Nc2cccnc2)c1 | -3% | 1% | -91* | -14% | -10% | -2%
CC(C)C[C@@H](CC(=O)N[C@@H](CCC(=O)O)CC(=O)O)NC(=O)[C@@H]1CCCC[C@H]1NC(=O)C[C@H](CCCN)NC(=O)C[C@H](CO)NC(=O)[C@@H]1CCCC[C@H]1N | -3% | -5% | x | u | x | -2%
CCn1cc(Br)c(C(=O)NN)n1 | 25µM* | -5% | 26 | -22% | 15% | -12%
O=C(CSCc1cnn(-c2ccccc2)c1-n1cccc1)NCc1ccc2c(c1)OCO2 | u | -44% | -100* | 24%[10 µM] | -31% | -13%
CC(C)C(=O)NC(=S)Nc1ccccc1C(=O)NC1CCCCC1 | -5% | 3% | -114* | x | -3% | -9%
COCCNC(=O)c1ccc(CN2CCc3ccccc3C2)cc1 | 8% | 3% | 45 | x | -16% | 14µM*
C=CCOc1c(Cl)cc(CNc2ccc(N(C)C)cc2)cc1OC | 2µM* | 22µM* | u | u | -2% | u
COc1ccccc1-n1cc(-c2ccc(Cl)cc2)[nH]c1=O | 11µM* | -2% | 39 | 17%[10 µM] | 3% | -6%
CCC(=O)NC(=S)NNC(=O)c1ccc(OC)cc1 | 40µM* | -8% | u | u | u | -29%
CCOc1ccc(NC(=O)C2CCN(c3nnnn3-c3ccccc3)CC2)cc1 | 13µM* | 11% | u | 11%[1.9 µM] | -9% | -3%
O=C(O)[C@H]([C@H]1NCCS1)N1C(=O)c2ccccc2C1=O | x | x | x | 6%[10 µM] | x | x
Cn1cccc1/C=C1\Cc2ccccc2C1=O | 11µM* | 4% | x | 15% | 3% | x
COc1ccccc1-c1ccc(SCc2cccc(C)c2)nn1 | u | 33% | x | u | 22µM* | x
CCOC(=O)C1=C(CC)Nc2ccccc2N=C1NC(=O)c1ccc(S(=O)(=O)N2CCCC2)cc1 | 14µM* | 22% | x | -5% | -2% | x
N#Cc1cccc(CS(=O)(=O)c2ccccc2)c1 | 4% | 1% | x | -60% | x | -8%
SMILES | ALDH1A1 inh | GoLoco inh red | PNC assembly inh | HTT ATP protect | HttQ103 aggreg | HPGD block
Cc1ccc(S(=O)(=O)N(C(=O)c2ccncc2)c2ccc(OC(=O)c3ccncc3)c3ccccc23)cc1 | 4µM* | -19% | 8 | 6%[10 µM] | u | 20µM*
COc1cccc(N2CCN(C(=O)CCCCCNc3nc(=S)[nH]c4ccccc34)CC2)c1 | 6% | 4% | x | -96% | u | x
CCCC[C@@H]1C[C@H]1C(NC(=O)c1cccs1)c1ccc(-c2ccccc2)cc1 (some centres not stated) | -3% | 4% | x | -47% | x | -7%
CCCCC1=CC2=C(c3ccco3)C(=O)C(C)(OC(=O)c3ccc(OC)cc3)C(=O)C2=CN1CCc1c[nH]c2ccccc12 (configuration not stated) | 11%[13.5 µM] | 5%[14.2 µM] | x | 11%[10 µM] | x | -5%
COC(=O)N1CCC[C@@]2(CCN(C(=O)Nc3cccc(C#N)c3)C2)C1 | -6% | -19% | x | 0% | x | -2%
COc1ccc(C)cc1-n1nnnc1SCC(=O)NNC(=O)c1ccc([N+](=O)[O-])cc1 | 3.2µM* | -4% | -22 | -11%[10 µM] | 5%[9.22 µM] | -19%
CCOC(=O)C1=C(C)NC(=S)NC1c1ccco1 (configuration not stated) | x | 3% | x | 11%[10 µM] | 3%[9.22 µM] | x
CCCn1c(-c2ccc(F)cc2)nc2c(NCCCN(CCO)CCO)nc(C)nc21 | u | 3% | x | -45% | x | u
C[C@](N)(Cc1ccc(O)c(O)c1)C(=O)O | 5.6µM*! | 11% | 20 | -48% | 11% | u
COc1cc(/C=N/n2c(-c3ccccc3)n[nH]c2=S)cc(OC)c1OC | x | -7% | x | 4%[10 µM] | 6%[9.22 µM] | x
NNC(=O)c1nn(-c2ccc(Cl)cc2)cc1O | u | -1% | x | 5%[10 µM] | -6%[9.22 µM] | x
O=C(c1cccc(-c2nnc(-c3ccccc3)o2)c1)N1CCCCCC1 | u | 2% | u | -8% | 3% | 8.9µM*
COc1cc(/C=N/NC(=O)C2C3CCCCC32C)cc(Br)c1O (configuration not stated) | u | 1% | -20 | -20%[10 µM] | u | u
CCCCC#Cc1nc(NC)c2ncn([C@@H]3O[C@@H](CO)[C@H](O)[C@H]3O)c2n1 | -1% | 3% | x | -11% | x | 4%
COc1cc(OC)cc(C(=O)NNC(=O)c2ccccn2)c1 | -4% | 5% | u | -1%[10 µM] | 11µM* | -8%
CCOC(=O)c1ccc(N2Cc3ccccc3C2=NC(=O)c2ccncc2)cc1 | -6% | 1% | x | -6% | 0% | x
CCN1CCCC1CNC(=O)C(=O)NC(C)c1ccccc1 (configuration not stated) | 13% | 3% | x | -6%[10 µM] | -2%[9.22 µM] | x
COc1ccc2c(=O)c3c(=O)n(Cc4ccco4)c(C(C)C)nc3oc2c1 | 9.5µM* | 19% | -18 | -14%[10 µM] | -14% | -28%
COCCn1c(C)cc(C(=O)CSc2nnc(-c3cccnc3)n2-c2ccccc2F)c1C | 1% | 22% | -14 | 0% | -8% | -5%
O=C(COC(=O)/C=C/c1cccs1)Nc1nc(-c2ccccc2)cs1 | 22µM* | 0% | -14 | x | 11% | -9%
O=C(NC(NC(=S)Nc1ccc(Cl)cc1)C(Cl)(Cl)Cl)c1ccco1 (configuration not stated) | u | -1% | 4 | x | -26% | -10%
CCOC(=O)N/N=C1/C[C@@H](O)[C@@H](O)[C@@H]2[C@@H]3C(=O)N(C4CCCCC4)C(=O)[C@H]3CC[C@H]12 | -5%[13.5 µM] | x | x | -13%[10 µM] | x | x
CCOC(=O)C1=C(C)N(C)C(=S)NC1c1ccccc1 (configuration not stated) | u | 1% | -21 | 16%[10 µM] | 2% | -8%
CCC(C)(C)NC(=O)C(c1ccc(F)cc1)N(Cc1ccc(OC)cc1)C(=O)c1cnccn1 (configuration not stated) | 0% | 9% | x | 15%[10 µM] | 14%[9.22 µM] | x
